PubChem BioAssay (Tox21)
Records with an inconclusive call do not appear. A number with no mark means an inactive call. Calls follow the shape of the dose curve; as a rule, active = well fitted cell-killing curve with a large enough effect in the repeat runs; inconclusive = weak or mixed curves, or effect the other way; inactive = no such curve, though single readings can be large or run the other way.

assay: qHTS assay to identify small molecule antagonists of the peroxisome proliferator-activated receptor gamma (PPARg) signaling pathway - cell viability counter screen (AID 743194); settings: PPARg-bla HEK293H viability, CellTiter-Glo luminescence, 17 h, co-treated with 50 nM rosiglitazone; series mostly up to 62.6 µM; activity change, negative = cytotoxicity: at the top concentration; also: nearly all actives have a fitted effect of over 55% in size
From the text: U.S. Tox21 Program National Center for Advancing Translational Sciences [NCATS] NIH Chemical Genomics Center [NCGC] U.S. Environmental Protection Agency [EPA] National Institutes of Environmental Health Sciences [NIEHS] National Toxicology Program [NTP] U.S. Food and Drug Administration [FDA] Tox21 Assay Overview: The peroxisome proliferator-activated receptors (PPARs) are lipid-activated transcription factors of the nuclear receptor superfamily with three distinct subtypes namely PPAR alpha, PPAR delta (also called PPAR beta) and PPAR gamma (PPARg). All these subtypes heterodimerize with Retinoid X receptor (RXR) and these heterodimers regulate transcription of various genes. PPAR-gamma receptor (glitazone receptor) is involved in the regulation of glucose and lipid metabolism. To identify the compounds that activate PPAR-gamma signaling, GeneBLAzer PPAR gamma UAS-bla HEK293H cell line (Invitrogen, Carlsbad, CA, USA) containing a beta-lactamase reporter gene under the control of an Upstream Activator Sequence (UAS) was used to screen the Tox21 compound library. The cytotoxicity of the Tox21 compound library against the PPARg-bla cell line was tested in parallel by measuring the cell viability using CellTiter-Glo assay in the same wells.
Tox21 Assay Protocol Summary: PPARg-bla cells were dispensed at 3000 cells/5uL/well in 1536-well black wall/clear bottom plates using a Multidrop Combi (Thermo Fisher Scientific, Waltham, MA) dispenser. After the assay plates were incubated at 37 C and 5% CO2 for 5 h, 23 nL of compounds dissolved in DMSO, positive controls or DMSO only was transferred to the assay plate by a Pintool station (Kalypsys, San Diego, CA), followed by addition of 1ul Rosiglitazone (50 nM, final concentration in the wells). The assay plates were incubated at 37 C for 17 h, and then 1 uL of LiveBLAzerTM B/G FRET substrate was added using a Bioraptr Flying Reagent Dispenser (FRD) workstation (Beckman Coulter, Indianapolis, IN, USA). The assay plates were incubated at room temperature for 1 h and fluorescence intensity was measured by an Envision plate reader (PerkinElmer, Shelton, CT). For cell viability readout that measures cytotoxicity, 4 ul/well of CellTiter-Glo reagent was added into the assay plates using a Flying Reagent Dispenser. After 30 min incubation at room temperature, the luminescence intensity in the plates was measured using a ViewLux plate reader (PerkinElmer).
% is scaled to controls: 0 for no effect and ±100 for the full control effect.

Compound	activity change, negative = cytotoxicity
NC(=O)Nc1nc2ccccc2[nH]1	-0.722%
NS(=O)(=O)c1cc2c(cc1Cl)NC(CSCc1ccccc1)=NS2(=O)=O	-8.77%
C=CC(=O)N1CCOCC1	-1.46%
NCCN1CCNC1=O	7.37%
Cc1c(C)n(CCN(C)C)c2ccc(C(=O)OCCN(C)C)cc12	-25.6%
C=C(C)[C@H]1CC=C(C)CC1	-0.0892%
O=C1OC(=O)c2cc([N+](=O)[O-])ccc21	-9.3%
C#CC(O)C(CC)CCCC (stereo not given)	-20.9%
COc1ccc2cc(C=O)ccc2c1	3.23%
C=CCOCC(O)CS(=O)(=O)O (stereo not given)	9.83% [at 81.1 µM]
O=C(O)CCNC(=O)c1ccc(N=Nc2ccc(O)c(C(=O)O)c2)cc1	5.04%
C#CC(O)CCCCC (stereo not given)	6.54% [at 81.1 µM]
c1ccc(SCCSc2ccccc2)cc1	13.9%
Oc1ccc2c(c1)OC[C@@H](N1CCC(O)(c3ccc(F)cc3)CC1)[C@H]2O	13%
CCCOc1ccccc1-c1nc2n[nH]nc2c(=O)[nH]1	-17%
CCOC(=O)[C@H](CCc1ccccc1)N[C@@H](C)C(=O)N1CCC[C@H]1C(=O)O	14.3%
CCCCCCOC(=O)CC(CC(=O)OCCCCCC)(OC(=O)CCC)C(=O)OCCCCCC	-0.495%
CCN1CCCC1CNC(=O)c1cc(S(N)(=O)=O)ccc1OC (stereo not given)	9.77%
C[N+](C)(C)CC[N+]1(C)Cc2c(Cl)c(Cl)c(Cl)c(Cl)c2C1	7.94%
CC1CCN(CCCC(=O)c2ccc(F)cc2)CC1	-0.383%

Compound	activity change, negative = cytotoxicity
CC(C)[C@H](N)C(=O)OCCOCn1cnc2c(=O)[nH]c(N)nc21	-5.05%
Nc1[nH]c(=O)ncc1F	4.53%
C=CCn1c(=O)n([C@@H]2O[C@H](CO)[C@@H](O)[C@H]2O)c2nc(N)[nH]c(=O)c21	2.26%
C=C(C)C(=O)OCCCCCCCCCCCCCCCCCC	-4.93% [at 29.1 µM]
N#CCN(CC#N)CCN(CC#N)CC#N	1.76%
O=C(O)c1ccccc1S	-16%
Nc1nc(F)nc2c1ncn2[C@@H]1O[C@H](CO)[C@@H](O)[C@@H]1O	0.432%
CC(C)CCCCCCN	10.6%
Cc1cc(C)cc(OCC2CNC(=O)O2)c1 (stereo not given)	-5.48%
COC(=O)c1ccc(C(=O)OC)c(C(=O)OC)c1	5.65%
OCc1ccccn1	-1%
CCCCCCCCCCC1CO1 (stereo not given)	-7.48%
O=[N+]([O-])c1ccc(Oc2ccc([N+](=O)[O-])cc2)cc1	2.89% [at 81.1 µM]
CN1[C@@H]2CC[C@H]1CC(NC(=O)n1c(=O)[nH]c3ccccc31)C2 (stereo not given in full)	1.66%
Cc1ccccc1Br	15.3%
Cc1nccn1CC1CCc2c(c3ccccc3n2C)C1=O (stereo not given)	3.79%
NS(=O)(=O)c1cc(C2(O)NC(=O)c3ccccc32)ccc1Cl (stereo not given)	7.5%
N[C@@H](CS)C(=O)O	8.52% [at 81.1 µM]
CC(=O)c1ccc(C)cc1	14.7%
CCCCCCCCCCCCCCCCCC(=O)OCCCCCCCCCCCCCC(C)C	13.2%
